These results are taken from PubChem BioAssay (EPA / NIEHS).

The structures appear in SMILES notation. Records with an inconclusive call do not appear. The source made the active and inactive calls. How the source made its calls: active means hit-call score of the fitted dose curve at least 0.9, where 1 is the maximum; inconclusive means response in the unintended direction; inactive means score below 0.9.

As a reminder, the AC50 is the midpoint of the concentration-response curve, whichever way the signal moves.

The target of experiment [1] is human AKT serine/threonine Kinase 1 (AKT1), AKT1 (gene 207) (UniProt P31749). Description: NVS_ENZ_hAKT1: NovaScreen (NVS) Enzymatic Assay for human AKT serine/threonine Kinase 1 (AKT1) (AID 2283138). The gist of the method:
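Signal loss relative to DMSO, measured by fluorescence after electrophoretic separation of substrate and product, indicates inhibition of recombinant enzyme. Readings at 1 h; screening at 25 uM, follow-up curves up to 50 uM.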

The target of experiment [2] is human Colony Stimulating Factor 1 Receptor (CSF1R), CSF1R (gene 1436) (UniProt P07333). Description: NVS_ENZ_hCSF1R: NovaScreen (NVS) Enzymatic Assay for human Colony Stimulating Factor 1 Receptor (CSF1R) (AID 2283150). In a few lines: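 Cell-free recombinant human CSF1R kinase with fluorescent substrate, product separated by electrophoretic mobility shift; read 1 h after dosing. Primary screen at 25 uM in duplicate, actives then in concentration-response up to 50 uM, relative to DMSO.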
Sequence of human Colony Stimulating Factor 1 Receptor (CSF1R), CSF1R (gene 1436) (P07333 whole entry, looked up): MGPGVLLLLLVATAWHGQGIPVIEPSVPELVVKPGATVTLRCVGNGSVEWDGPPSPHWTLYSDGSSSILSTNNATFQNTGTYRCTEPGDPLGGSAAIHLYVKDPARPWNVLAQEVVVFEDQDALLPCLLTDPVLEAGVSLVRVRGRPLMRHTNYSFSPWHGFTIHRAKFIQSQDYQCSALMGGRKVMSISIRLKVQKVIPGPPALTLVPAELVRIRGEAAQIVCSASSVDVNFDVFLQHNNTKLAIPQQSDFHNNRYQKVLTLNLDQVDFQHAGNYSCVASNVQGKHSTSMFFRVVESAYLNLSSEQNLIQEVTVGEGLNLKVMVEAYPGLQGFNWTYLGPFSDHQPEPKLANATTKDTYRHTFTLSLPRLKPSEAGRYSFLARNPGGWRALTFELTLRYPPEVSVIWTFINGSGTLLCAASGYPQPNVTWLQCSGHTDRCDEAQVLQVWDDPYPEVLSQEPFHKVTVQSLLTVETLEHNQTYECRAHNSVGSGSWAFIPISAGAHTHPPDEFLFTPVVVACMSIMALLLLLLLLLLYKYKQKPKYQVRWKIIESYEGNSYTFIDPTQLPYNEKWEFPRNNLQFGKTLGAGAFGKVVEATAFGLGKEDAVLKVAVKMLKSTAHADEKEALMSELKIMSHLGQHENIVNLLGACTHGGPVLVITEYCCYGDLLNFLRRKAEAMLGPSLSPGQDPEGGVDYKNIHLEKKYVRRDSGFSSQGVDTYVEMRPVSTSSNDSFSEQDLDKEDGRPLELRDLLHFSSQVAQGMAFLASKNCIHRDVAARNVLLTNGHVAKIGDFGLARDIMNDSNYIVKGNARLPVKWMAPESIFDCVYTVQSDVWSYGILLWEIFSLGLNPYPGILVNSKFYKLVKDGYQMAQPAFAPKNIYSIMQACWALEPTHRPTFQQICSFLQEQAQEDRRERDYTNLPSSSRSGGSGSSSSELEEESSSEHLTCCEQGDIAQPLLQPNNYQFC

Experiment [3] has as its target Glycogen synthase kinase-3 beta (Homo sapiens) (UniProt P49841). Description: NVS_ENZ_hGSK3b: NovaScreen (NVS) Enzymatic Assay for human Glycogen Synthase Kinase-3 beta (GSK3b) (AID 2283165). In a few lines: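 Recombinant enzyme with specific fluorescent substrate, 1 h, product separated by electrophoretic mobility shift. Primary duplicate screen at 25 uM; actives (e.g. 30% inhibition) followed in singleton concentration-response to 50 uM. Signal loss fitted versus DMSO.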

Experiment [4] addresses human Casein Kinase 1-delta (CK1D), CSNK1D (gene 1453) (UniProt P48730). Description: NVS_ENZ_hCK1D: NovaScreen (NVS) Enzymatic Assay for human Casein Kinase 1-delta (CK1D) (AID 2283148). The gist of the method: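 Recombinant human CK1-delta, cell-free; fluorescent substrate with electrophoretic mobility-shift separation of product, read 1 h after dosing. Single 25 uM duplicate screen, then concentration-response up to 50 uM; loss of signal vs DMSO.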

For experiment [5], the target named is human AKT serine/threonine Kinase 2 (AKT2), AKT2 (gene 208) (UniProt P31751). Description: NVS_ENZ_hAKT2: NovaScreen (NVS) Enzymatic Assay for human AKT serine/threonine Kinase 2 (AKT2) (AID 2283141). In a few lines:
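Cell-free fluorescence/electrophoretic mobility shift readout of recombinant human AKT2 activity, 1 h after chemical dosing. Duplicate primary screen at 25 uM, then singleton concentration-response up to 50 uM; loss of signal versus DMSO baseline.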

In a further experiment the target is Caspase-3 (Homo sapiens) (UniProt P42574). Description: NVS_ENZ_hCASP3: NovaScreen (NVS) Enzymatic Assay for human Caspase 3 (CASP3) (AID 2283139). The gist of the method:
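Recombinant human caspase-3 from E. coli with a fluorogenic substrate, read by fluorescence 1 h after dosing. Primary screen in duplicate at 25 uM. Actives (for example ≥30% inhibition) rerun as concentration-response up to 50 uM.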

Experiment [6] has as its target human Caspase 4 (CASP4), CASP4 (gene 837) (UniProt P49662). Description: NVS_ENZ_hCASP4: NovaScreen (NVS) Enzymatic Assay for human Caspase 4 (CASP4) (AID 2283143). The gist of the method:
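The cell-free assay used E. coli-expressed enzyme with a fluorogenic substrate, read 2 h after dosing. Signal loss was scored versus DMSO. Screening was in duplicate at 25 uM, then singleton concentration-response up to 50 uM.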

For experiment [7], the target named is human Elastase, ELANE (gene 1991) (UniProt P08246). Description: NVS_ENZ_hElastase: NovaScreen (NVS) Enzymatic Assay for human Elastase (AID 2283153). The gist of the method:
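Cell-free elastase from human neutrophils, 1.5 h after dosing, activity read by absorbance. Primary screen in duplicate at 25 uM; hits (e.g., 30% inhibition) rerun in singleton concentration-response up to 50 uM, fitted versus DMSO.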

The target of experiment [8] is human Caspase 8 (CASP8), CASP8 (gene 841) (UniProt Q14790). Description: NVS_ENZ_hCASP8: NovaScreen (NVS) Enzymatic Assay for human Caspase 8 (CASP8) (AID 2283146). In a few lines: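 E. coli-expressed enzyme was used in a cell-free fluorogenic substrate assay read 1 h after dosing. Loss of signal was scored relative to DMSO, and the primary screen was run in duplicate at 25 uM.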
Sequence of human Caspase 8 (CASP8), CASP8 (gene 841) (Q14790 whole entry, looked up): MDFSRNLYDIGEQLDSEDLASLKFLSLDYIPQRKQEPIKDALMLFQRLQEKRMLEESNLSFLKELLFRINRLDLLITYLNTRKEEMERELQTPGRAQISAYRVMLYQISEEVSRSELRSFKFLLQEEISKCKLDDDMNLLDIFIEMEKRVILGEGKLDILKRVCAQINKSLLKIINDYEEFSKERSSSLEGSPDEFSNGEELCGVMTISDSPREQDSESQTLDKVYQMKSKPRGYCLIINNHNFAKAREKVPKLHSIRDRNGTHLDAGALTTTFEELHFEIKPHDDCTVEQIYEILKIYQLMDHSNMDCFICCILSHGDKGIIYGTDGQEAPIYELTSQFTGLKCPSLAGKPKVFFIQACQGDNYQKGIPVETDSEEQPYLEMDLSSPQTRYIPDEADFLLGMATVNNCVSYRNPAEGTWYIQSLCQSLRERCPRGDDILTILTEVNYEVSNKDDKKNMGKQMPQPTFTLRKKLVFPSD

Experiment [9] deals with human Beta-secretase (BACE), BACE1 (gene 23621) (UniProt P56817). Description: NVS_ENZ_hBACE: NovaScreen (NVS) Enzymatic Assay for human Beta-secretase (BACE) (AID 2283140).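 Further: hits are inhibitors that reduce fluorescent substrate signal versus DMSO.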 In a few lines: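 Recombinant BACE1 (SF9 extract) incubated with compound and fluorescent substrate, 1 h. Plates carried positive and DMSO negative controls. Initial single dose 25 uM, duplicate; confirmation by concentration series.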
Sequence of human Beta-secretase (BACE), BACE1 (gene 23621) (P56817 whole entry, looked up): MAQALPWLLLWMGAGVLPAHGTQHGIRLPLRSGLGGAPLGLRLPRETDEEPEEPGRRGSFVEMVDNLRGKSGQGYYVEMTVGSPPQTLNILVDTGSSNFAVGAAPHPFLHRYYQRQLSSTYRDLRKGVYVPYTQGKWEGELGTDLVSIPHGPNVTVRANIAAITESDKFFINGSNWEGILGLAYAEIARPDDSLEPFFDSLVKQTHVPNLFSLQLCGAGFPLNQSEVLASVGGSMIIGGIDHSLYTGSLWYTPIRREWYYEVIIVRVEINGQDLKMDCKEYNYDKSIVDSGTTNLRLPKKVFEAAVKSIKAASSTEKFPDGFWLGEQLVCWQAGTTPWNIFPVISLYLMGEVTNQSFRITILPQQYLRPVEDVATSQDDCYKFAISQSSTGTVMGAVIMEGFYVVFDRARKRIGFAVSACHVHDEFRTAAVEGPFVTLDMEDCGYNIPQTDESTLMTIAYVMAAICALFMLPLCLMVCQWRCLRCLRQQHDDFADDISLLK

The target of experiment [10] is Histone deacetylase 3 (Homo sapiens) (UniProt O15379). Description: NVS_ENZ_hHDAC3: NovaScreen (NVS) Enzymatic Assay for human Histone Deacetylase 3 (HDAC3) (AID 2283163). In a few lines: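 Recombinant human HDAC3 with fluorescent substrate, 1 h after dosing; product separated from substrate by electrophoretic mobility shift and read by fluorescence. Primary screen at 25 uM in duplicate; actives (e.g. ≥30% inhibition) retested in concentration-response up to 50 uM.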
Sequence of Histone deacetylase 3 (Homo sapiens) (O15379 whole entry, looked up): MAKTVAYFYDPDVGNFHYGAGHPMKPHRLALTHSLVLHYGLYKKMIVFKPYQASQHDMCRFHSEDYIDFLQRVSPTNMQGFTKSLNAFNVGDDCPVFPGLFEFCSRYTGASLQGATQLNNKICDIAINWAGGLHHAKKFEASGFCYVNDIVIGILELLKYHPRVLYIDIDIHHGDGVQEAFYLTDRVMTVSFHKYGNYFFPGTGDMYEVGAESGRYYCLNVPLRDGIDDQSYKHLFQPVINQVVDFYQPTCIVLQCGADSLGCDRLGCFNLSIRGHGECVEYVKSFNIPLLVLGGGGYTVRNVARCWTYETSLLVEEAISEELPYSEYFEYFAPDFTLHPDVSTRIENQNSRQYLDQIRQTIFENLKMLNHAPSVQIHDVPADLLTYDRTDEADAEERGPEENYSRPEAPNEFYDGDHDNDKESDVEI

Sequence of Glycogen synthase kinase-3 beta (Homo sapiens) (P49841 whole entry, looked up): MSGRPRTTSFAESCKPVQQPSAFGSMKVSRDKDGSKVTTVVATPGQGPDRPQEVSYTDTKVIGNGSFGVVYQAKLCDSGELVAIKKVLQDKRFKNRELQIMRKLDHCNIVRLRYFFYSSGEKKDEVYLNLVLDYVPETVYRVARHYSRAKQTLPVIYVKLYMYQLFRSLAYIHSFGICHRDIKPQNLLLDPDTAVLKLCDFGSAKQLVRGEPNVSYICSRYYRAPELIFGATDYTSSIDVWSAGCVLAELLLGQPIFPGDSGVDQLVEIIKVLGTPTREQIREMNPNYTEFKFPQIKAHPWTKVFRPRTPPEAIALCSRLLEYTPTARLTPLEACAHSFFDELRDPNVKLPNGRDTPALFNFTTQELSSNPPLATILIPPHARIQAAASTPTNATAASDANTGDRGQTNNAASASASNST
Sequence of human AKT serine/threonine Kinase 1 (AKT1), AKT1 (gene 207) (P31749 whole entry, looked up): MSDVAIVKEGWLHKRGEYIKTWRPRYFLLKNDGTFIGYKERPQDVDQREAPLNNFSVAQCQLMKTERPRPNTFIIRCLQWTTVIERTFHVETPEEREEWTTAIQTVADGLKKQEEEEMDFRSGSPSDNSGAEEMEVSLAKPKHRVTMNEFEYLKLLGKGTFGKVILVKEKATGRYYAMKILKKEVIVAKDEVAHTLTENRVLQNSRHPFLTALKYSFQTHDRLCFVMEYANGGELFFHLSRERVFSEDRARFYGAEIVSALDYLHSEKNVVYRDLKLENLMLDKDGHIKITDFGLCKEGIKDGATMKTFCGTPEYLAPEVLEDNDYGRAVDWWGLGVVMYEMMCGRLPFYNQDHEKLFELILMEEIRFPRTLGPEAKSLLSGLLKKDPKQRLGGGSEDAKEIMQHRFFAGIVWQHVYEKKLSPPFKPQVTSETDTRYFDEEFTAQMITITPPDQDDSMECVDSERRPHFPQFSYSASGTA
Sequence of human Caspase 4 (CASP4), CASP4 (gene 837) (P49662 whole entry, looked up): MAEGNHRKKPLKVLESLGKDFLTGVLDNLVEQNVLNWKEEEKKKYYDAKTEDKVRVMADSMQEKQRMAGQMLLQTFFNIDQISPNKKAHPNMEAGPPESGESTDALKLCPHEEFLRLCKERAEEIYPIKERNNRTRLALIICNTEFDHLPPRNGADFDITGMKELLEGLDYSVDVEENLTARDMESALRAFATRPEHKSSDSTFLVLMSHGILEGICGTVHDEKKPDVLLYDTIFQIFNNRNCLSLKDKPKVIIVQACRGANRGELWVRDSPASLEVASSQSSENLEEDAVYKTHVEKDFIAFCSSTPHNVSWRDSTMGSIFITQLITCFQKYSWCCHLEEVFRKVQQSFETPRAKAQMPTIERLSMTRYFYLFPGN
Sequence of human AKT serine/threonine Kinase 2 (AKT2), AKT2 (gene 208) (P31751 whole entry, looked up): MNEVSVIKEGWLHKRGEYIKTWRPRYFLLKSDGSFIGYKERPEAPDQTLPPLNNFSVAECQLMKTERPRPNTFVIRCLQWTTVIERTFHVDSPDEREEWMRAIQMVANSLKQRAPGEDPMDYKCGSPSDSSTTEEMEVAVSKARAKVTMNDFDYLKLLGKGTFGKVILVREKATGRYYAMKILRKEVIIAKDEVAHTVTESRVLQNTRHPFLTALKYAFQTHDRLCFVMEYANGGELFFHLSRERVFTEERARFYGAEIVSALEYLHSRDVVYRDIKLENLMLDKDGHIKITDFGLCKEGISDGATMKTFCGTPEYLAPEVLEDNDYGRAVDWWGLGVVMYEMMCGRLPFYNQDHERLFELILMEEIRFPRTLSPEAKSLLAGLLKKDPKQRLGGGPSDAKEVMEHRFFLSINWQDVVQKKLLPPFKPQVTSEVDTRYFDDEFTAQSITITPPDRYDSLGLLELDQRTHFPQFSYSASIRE
Sequence of human Casein Kinase 1-delta (CK1D), CSNK1D (gene 1453) (P48730 whole entry, looked up): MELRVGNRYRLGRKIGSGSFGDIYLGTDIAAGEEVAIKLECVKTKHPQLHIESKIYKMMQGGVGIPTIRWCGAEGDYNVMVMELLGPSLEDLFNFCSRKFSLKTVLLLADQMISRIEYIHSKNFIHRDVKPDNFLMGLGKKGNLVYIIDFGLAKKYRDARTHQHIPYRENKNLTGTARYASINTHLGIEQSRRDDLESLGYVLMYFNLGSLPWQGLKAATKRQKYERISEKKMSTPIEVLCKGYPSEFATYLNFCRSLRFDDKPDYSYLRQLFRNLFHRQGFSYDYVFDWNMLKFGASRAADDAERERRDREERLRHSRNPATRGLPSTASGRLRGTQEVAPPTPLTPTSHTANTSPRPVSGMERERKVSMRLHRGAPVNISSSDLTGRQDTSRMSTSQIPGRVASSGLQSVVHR
Sequence of Caspase-3 (Homo sapiens) (P42574 whole entry, looked up): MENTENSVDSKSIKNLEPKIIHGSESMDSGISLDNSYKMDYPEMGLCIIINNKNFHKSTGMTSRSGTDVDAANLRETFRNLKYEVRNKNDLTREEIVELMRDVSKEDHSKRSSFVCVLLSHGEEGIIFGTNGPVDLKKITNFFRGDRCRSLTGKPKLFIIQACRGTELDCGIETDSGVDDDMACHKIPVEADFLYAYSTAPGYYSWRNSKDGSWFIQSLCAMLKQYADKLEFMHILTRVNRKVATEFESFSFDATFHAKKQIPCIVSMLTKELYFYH

Take `CCCCCCCCCCCC(=O)OC`: the result in experiment [1] was inactive.

For the compound `CC(=O)Oc1ccccc1C(=O)O`, the result in [2] and in [3] was inactive.

Take `Cc1ccccc1Cl`: the compound was classed as inactive in [4].

As to `O=C(OCCCCCOC(=O)c1ccccc1)c1ccccc1`, the call in experiment [1], in [5], in [4], in [2] and in experiment [3] was inactive.

As to `Cc1nc(-c2ccc3c(c2)CCN(CCC2CCC(NC(=O)/C=C/c4ccc(F)cc4)CC2)CC3)no1` (stereo unspecified), the compound was called inactive (with Caspase-3 (Homo sapiens); in experiment [6]). In addition, the concentration at half-maximal activity (AC50) in experiment [7] was 18.3 µM (active).

As for `CCCCCC(=O)O`, the compound was classed as inactive in experiment [1] and in [5].

For the compound `C=CCc1ccc(O)c(OC)c1`, in experiment [3], the call was inactive.

As to `CNC(=O)[C@H]1O[C@@H](n2cnc3c(NCc4cc(Cl)ccc4OCc4cc(C)no4)ncnc32)[C@H](O)[C@@H]1N`, the compound was classed as inactive in experiment [1] and in experiment [8].

Turning to `CCCCc1ccc2c(n1)[C@@H](c1ccc(OC)cc1C[C@H](C)C(=O)O)[C@H](C(=O)O)[C@H]2c1ccc2c(c1)OCO2`, in experiment [9], the half-maximal activity concentration (AC50) is 9.68 µM (active). Besides, the call in [6] and in [3] was inactive.

In the case of `Cc1ccc(C(C)C)c(O)c1`, the outcome in experiment [6] was inactive.

Take `CCCCCCOCCO`: the compound was called inactive in experiment [1].

As for `CCCCCCCCCCO`, in [3], the outcome was inactive.

On to `Cc1cccc([N+](=O)[O-])c1C`, for which the outcome in [6] was inactive.

In the case of `CC(C)c1ccc(C(=O)N=C(N)N)cc1S(C)(=O)=O`, the compound was called inactive in experiment [10] and in experiment [3].
